# Reference: PubChem BioAssay (NCI)
# The panel holds about 83,000 compounds, 20% with a hit somewhere; the sample as a whole holds those more often.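 Percent growth is the endpoint: 0 to 100 indicates growth inhibition (40 means 60% inhibition), 0 means no net growth, and negative values indicate cell death.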 The source made the active and inactive calls.
# Tested on: MOLT-4 leukemia
# Test: NCI-60 one-dose screen, 48 h (100 = growth as untreated, 0 = no growth, -100 = all killed)
# Conditions: 10 µM unless noted
# Description: Growth inhibition of the MOLT-4 human tumor cell line is measured as a screen for anti-cancer activity. Cells are grown in 96 well plates and exposed to the test compound for 48 hours. Compounds are tested at a single concentration, which is 10^-5 M for most compounds. The reported endpoint is percent growth (GI% or GIPRCNT), where numbers from 0 - 100% represent growth inhibition, and numbers from -100% - 0 represent cell death. For example, a value of 40 represents 60% growth inhibition. A value of 0 means no net growth occurred over the course of the experiment. A value of -40 indicates 40% of cells at the beginning of the experiment died by the end of the experiment. A value of -100 means all cells are dead at the end of the experiment.
# NCI-60 Human Tumor Cell Lines Screen was performed using the standard one-dose NCI protocol, which is described in more detail at https://dtp.cancer.gov/discovery_development/nci-60/default.htm.
# Compounds with GIPRCNT values below 10 were considered active. Activity score was based on GIPRCNT using the following formula: […]
# Score is 0 for GIPRCNT values of 100 or above, 50 for GIPRCNT values of 0, and 100 for GIPRCNT values of -100.
row,SMILES,growth
1,O=C(O)CCC(=O)c1ccc(C2CCCCCC2)cc1,87.3% (inactive)
2,O=C(Nc1ccc(Br)cc1F)c1cc(I)ccc1O,6.68% (active)
3,Nc1ccc(-n2c(=O)oc3ccc(Cl)cc3c2=O)c(Cl)c1,-33.5% (active)
4,COc1cc(C2C(C#N)=C(N)OC3=C2C(=O)c2ccccc2C3=O)cc(OC)c1OC (stereo not given),87.1% (inactive)
5,CN1CCN(Cc2ccc(NC(=O)c3cncc(C#Cc4nc(N)nc5[nH]ncc45)c3)cc2C(F)(F)F)CC1,8.02% (active)
6,O=C(NCCCN1CCC(N2CCCCC2)CC1)C1=Cc2cc(Br)ccc2OC1,11.9% (inactive)
7,COc1c(B(O)O)cccc1-c1nc2ccc3[nH]ncc3c2c2c1C1CCC2C1 (stereo not given),52.8% (inactive)
8,CCCCc1c(CCC)c(=N)c2ccccc2n1C,60.6% (inactive)
9,O=C(/C=C/c1ccc(C(F)(F)F)cc1)c1ccc(Nc2nc(NCCO)nc(Nc3ccc(Cl)cc3)n2)cc1,20.7% (inactive)
10,CCOC(=O)c1sc(-c2ccc(OS(=O)(=O)c3ccc(Br)s3)c(C=O)c2)nc1C,9.25% (active)
11,Fc1cccc(COc2ccc(Nc3ncnc4onc(-c5ccccc5)c34)cc2)c1,15.4% (inactive)
12,CN1CCN(Cc2ccc(C(=O)Nc3cncc(C#Cc4cnc5cccnn45)c3)cc2C(F)(F)F)CC1,13.6% (inactive)
13,O=C(Nc1ccc(F)c(Cl)c1)Nc1ccc(Cl)c(Cl)c1,43.9% (inactive)
14,Nc1ccc(-c2ccc(-c3ccccc3N)c3[nH]c4ccccc4c23)cc1,22% (inactive)
15,O=NN(Cc1cccnc1)C(=O)NC1CCCCC1,111% (inactive)
16,O=C(NC1CCN(Cc2ccccc2)CC1)c1cc(C(=O)NC2CCN(Cc3ccccc3)CC2)cc(C(=O)NC2CCN(Cc3ccccc3)CC2)c1,45.8% (inactive)
17,CC(=O)Nc1nc2c(s1)CCc1c-2cn(S(=O)(=O)c2ccccc2)c1-c1ccccc1,48.2% (inactive)
18,COc1ccc(-c2nocc2-c2cccs2)cc1,108% (inactive)
19,COc1ccc(N)c(-c2cc3c(c4c2[nH]c2ccc(OC)cc24)CCCC3)c1,68.8% (inactive)
20,C#CCn1cc(C=C2C(=O)NC(=O)NC2=O)c2cc(Cl)ccc21,77.9% (inactive)

row,SMILES,growth
1,NCCOc1ccccc1/C=C1\c2ccccc2-c2ccc([N+](=O)[O-])cc21,-14.1% (active)
2,O=C(CCN1C(=O)c2ccccc2C1=O)Nc1ccc(Cl)cc1,42% (inactive)
3,O=C1c2ccccc2C(=O)c2c1ccc1[nH]c(CCl)nc21,-2.42% (active)
4,Clc1ncccc1Nc1ccc2nnc(-c3ccncc3)n2n1,93.4% (inactive)
5,CCOC(=O)c1sc(-c2ccc(OS(=O)(=O)C[C@]34CCC(CC3=O)C4(C)C)c(C=O)c2)nc1C,4.72% (active)
6,O=Cc1c(OCc2cnnn2CC(=O)Nc2ccc(Br)cc2)ccc2ccccc12,93.7% (inactive)
7,COc1ccc(C2C3=C(COC3=O)N(CCO)c3cc4c(cc32)CCC4)cc1OC (stereo not given),24% (inactive)
8,COc1ccc(-c2c(-c3ccc(OC)c(O)c3)cnc3ncnn23)cc1,100% (inactive)
9,N#C/C(=C\c1c(-c2ccccc2)[nH]c2ccccc12)S(=O)(=O)c1ccccc1,33.7% (inactive)
10,O=C(Nc1ccc(-c2nc3ccc(NC(=O)c4ccc(Cl)cc4)cc3[nH]2)cc1)c1ccc(Cl)cc1,3.96% (active)
11,C1CCN(c2nc(N3CCCCC3)nc(N3CCOCC3)n2)CC1,81.5% (inactive)
12,O=C(Nc1ccc(N2CCNCC2)cc1)c1[nH]ncc1Nc1ncnc2sc3c(c12)CCC3,-39.3% (active)
13,O=C1/C(=C\c2ccc[nH]2)c2ccccc2N1c1ccccc1,102% (inactive)
14,Cc1ccc2cc3c(N)c4c(C)ccc(C)c4nc3nc2c1,44.8% (inactive)
15,COc1ccc2oc(=O)cc(Cn3cc(Cn4cnc5c4c(=O)n(C)c(=O)n5C)nn3)c2c1,103% (inactive)
16,Cc1ccc(C(=O)c2oc3ccc4c(C)cc(=O)oc4c3c2C)cc1,7.13% (active)
17,O=C(Nc1ccc(N2CCNCC2)cc1)c1[nH]ncc1Nc1cc(Oc2ccccc2)ncn1,-16% (active)
18,OCCNc1nc(Nc2ccc(C3=NN(c4cc(Cl)cc(Cl)c4)C(c4ccc(C(F)(F)F)cc4)C3)cc2)nc(N2CCOCC2)n1 (stereo not given),60.2% (inactive)
19,CCN1C(=O)N(CC)C2Nn3c(s/c(=C4\C(=O)N(C(C)C)c5ccccc54)c3=O)=NC21 (stereo not given),19.6% (inactive)
20,COc1ccc(-c2cn3c(C(=O)Nc4ccccc4Cl)c(-c4ccccc4)c4c3n2CCCC4)cc1,69.8% (inactive)
